{"source": "PubChem BioAssay AID504692", "about": "(The Scripps Research Institute Molecular Screening Center, 2011)", "note": "Hit rate of the full screen: of about 340,000 compounds, about 2,000 (0.59%) were called active. What follows is part of a selection rich in actives, with near analogues and random picks from the rest. Values without a mark were called inactive. No stated cut-off is given here; in the data, active means activation mostly above about 9.5% (no sharp cut-off); inactive means mostly below about 7.6%."}
{"target": "5-hydroxytryptamine receptor 5A (Homo sapiens) (UniProt P47898)", "sequence (P47898 whole entry, looked up)": "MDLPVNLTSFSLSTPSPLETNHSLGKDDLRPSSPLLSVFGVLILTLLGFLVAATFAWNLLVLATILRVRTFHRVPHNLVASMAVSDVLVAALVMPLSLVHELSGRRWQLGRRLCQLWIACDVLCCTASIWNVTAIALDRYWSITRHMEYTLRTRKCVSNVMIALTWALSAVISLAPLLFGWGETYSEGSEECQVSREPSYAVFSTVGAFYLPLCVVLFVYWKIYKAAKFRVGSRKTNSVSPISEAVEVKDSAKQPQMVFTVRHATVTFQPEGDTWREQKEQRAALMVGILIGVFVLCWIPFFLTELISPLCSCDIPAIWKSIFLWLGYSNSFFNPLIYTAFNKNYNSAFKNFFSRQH", "assay": "activation of human 5-HT5A receptor – cell-based, luminescence, full-deck HTS, counter-screen for OPRM1-OPRD1 heterodimer agonist project, primary screen (AID 504692);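 further: 0% = cells with vehicle only and 100% = reference agonist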", "conditions": "HTR5A agonist assay, at 9.3 µM, hits give high values"}
{"smiles": "CCOC(=O)c1cnc2sccn2c1=O", "activation": "21% (active)"}
{"smiles": "Cc1ccc(S(=O)(=O)N(CC(=O)NCCSC2CCCCC2)c2ccccc2F)cc1", "activation": "2.64%"}
{"smiles": "CC1=C(C)CC2C(=O)N(c3cccc4ccccc34)C(=O)C2C1", "note": "(configuration not stated)", "activation": "1.96%"}
{"smiles": "CCOC(=O)C(C)n1cnc2c(nnn2-c2ccc(F)cc2)c1=O", "note": "(configuration not stated)", "activation": "0.23%"}
{"smiles": "NNC(=O)c1ccc(COCC(F)(F)C(F)F)cc1", "activation": "8.26%"}
{"smiles": "CCc1c(Nc2ccccc2Cl)nc(N)[nH]c1=O", "activation": "-3.6%"}
{"smiles": "O=C(Nc1ccc2oc(-c3ccccc3F)nc2c1)c1ccco1", "activation": "0.88%"}
{"smiles": "CCCCCCCCn1c2c(c(=N)c3c1CCC3)CCCC2", "activation": "12.5% (active)"}
{"smiles": "COc1c(Cl)cc(C(=O)Nc2ccc(Cl)cn2)cc1Cl", "activation": "18.5% (active)"}
{"smiles": "Cc1cccc(N2CCN(C(=O)CCS(=O)(=O)c3ccc4c(c3)NC(=O)C(C)S4)CC2)c1C", "note": "(configuration not stated)", "activation": "2.41%"}
{"smiles": "Clc1ccc(CN2CCCCCC2)cc1Cl", "activation": "1.18%"}
{"smiles": "Cc1cccc(C)c1OC(=O)CSc1nnc(-c2ccccc2)o1", "activation": "11% (active)"}
{"smiles": "COc1ccc(S(=O)(=O)NCc2ccc(C(=O)N(C)Cc3ccco3)cc2)cc1", "activation": "6.7%"}
{"smiles": "CC1CCCCN1CCCNc1ccc(C(CC(N)=O)NC(=O)c2ccccc2)cc1[N+](=O)[O-]", "note": "(configuration not stated)", "activation": "-1.92%"}
{"smiles": "CCn1c(SCC(=O)N/N=C/c2ccncc2)nc2ccccc21", "activation": "0.02%"}
{"smiles": "O=C(C1CCCO1)N1CCN(S(=O)(=O)c2ccc(Br)cc2)CC1", "note": "(configuration not stated)", "activation": "1.59%"}
{"smiles": "CCN(CC)CCNC(=O)c1ccc(NC(=O)c2cc(-c3ccncc3)nc3ccccc23)cc1", "activation": "2.22%"}
{"smiles": "COc1cccc(NC(=O)CN(C)CC(=O)Nc2ccc3c(c2)CCC3)c1", "activation": "7.9%"}
{"smiles": "C/C(=N\\NC(=O)CNc1cccc2ccccc12)c1ccc(Br)s1", "activation": "46.5% (active)"}
{"smiles": "Cc1ccc(S(=O)(=O)N2CCN(C(=O)COC(=O)/C=C/c3cccc(Cl)c3)CC2)c(C)c1", "activation": "8.67%"}
{"smiles": "Cc1cnc(C(=O)N2CCCC(N3CCN(c4ccccc4F)CC3)C2)cn1", "note": "(configuration not stated)", "activation": "5.27%"}
{"smiles": "COc1ccc(S(=O)(=O)Nc2cccnc2)c(Cl)c1Cl", "activation": "-1.41%"}
{"smiles": "c1ccc(-n2nc3ccccc3n2)cc1", "activation": "15.4% (active)"}
{"smiles": "COc1ccc(/C=C2/CCCc3ccccc3C2=O)cc1", "activation": "-2.8%"}
{"smiles": "COc1ccc(-c2cc(=O)oc3cc(OCC(=O)N[C@@H](Cc4c[nH]c5ccccc45)C(=O)O)ccc23)cc1", "activation": "-4.61%"}
{"smiles": "CCc1c(C)c2c(C)[nH]nc2oc1=O", "activation": "2.29%"}
{"smiles": "COc1ccc(OC)c(C2C3=C(N=c4s/c(=C\\c5cccc(O)c5)c(=O)n42)c2ccccc2CC3)c1", "note": "(configuration not stated)", "activation": "13.5% (active)"}
{"smiles": "CC(C)(C)OC(=O)N1CCC(NC(=O)c2[nH]cnc2C(=O)N[C@@H](Cc2ccccc2)C(=O)OCc2ccccc2)CC1", "activation": "38% (active)"}
{"smiles": "Cc1cccc(OC(=O)c2sc3ncn(C)c(=O)c3c2C)c1", "activation": "-4.42%"}
{"smiles": "O=C(COc1ccccc1Cl)Nn1cnnc1", "activation": "0.57%"}
{"smiles": "COc1ccc(C(=O)C2CCCN(C(=O)c3ccc(OC)o3)C2)c(C)c1", "note": "(configuration not stated)", "activation": "-0.4%"}
{"smiles": "CN(C)/C=C/C(=O)c1cnc2sccn2c1=O", "activation": "0.28%"}
{"smiles": "CC(=O)c1c(C)[nH]c(C(=O)OCC(=O)Nc2c(C)cccc2C)c1C", "activation": "17.5% (active)"}
{"smiles": "Cc1ccc(-c2noc(CCC(=O)Nc3ccccc3N3CCN(C)CC3)n2)cc1", "activation": "-1.14%"}
{"smiles": "COc1ccc(NC(=O)COC(=O)c2ccc(NS(=O)(=O)/C=C/c3ccccc3)cc2)cc1", "activation": "-1.75%"}
{"smiles": "O=C(CCc1nnc(Cc2ccc3c(c2)OCO3)o1)NCCc1ccccc1Cl", "activation": "10.7% (active)"}
{"smiles": "COc1ccc2oc(=O)cc(-c3cc4ccccc4o3)c2c1", "activation": "10.7% (active)"}
{"smiles": "COc1ccc(CNc2nccs2)cc1", "activation": "-2.48%"}
{"smiles": "Cc1cc(C)c(S(=O)(=O)NCC(c2ccc3c(c2)OCO3)N2CCOCC2)c(C)c1", "note": "(configuration not stated)", "activation": "-4.07%"}
{"smiles": "COc1cccc(OCc2nnc3n2N=C(c2ccccc2)C(CC(=O)O)S3)c1", "note": "(configuration not stated)", "activation": "1.48%"}
{"smiles": "Cc1ccc2nc(N(CCN(C)C)C(=O)C3=COCCO3)sc2c1", "activation": "-2.68%"}
{"smiles": "C=CCOC(=O)C1=C[C@@H](c2ccc3c(c2)OCO3)C[C@@H](OCCCCO)O1", "activation": "-2.46%"}
{"smiles": "CCOc1ccc(CNC(=O)C2CCCN(c3nnc(C)c4c(C)n(-c5ccccc5)nc34)C2)cc1", "note": "(configuration not stated)", "activation": "7.35%"}
{"smiles": "CCOC(=O)C1CCCN(S(=O)(=O)c2ccc(-n3cnnn3)c(C)c2)C1", "note": "(configuration not stated)", "activation": "1.69%"}
{"smiles": "CN1c2ccc(C=O)c3c(C=O)ccc(c23)N(C)C1(C)C", "activation": "20.2% (active)"}
{"smiles": "Nn1c(SCC(=O)Nc2nccs2)nnc1-c1ccco1", "activation": "2.08%"}
{"smiles": "COc1ccc(C(CCN(Cc2ccc(OC)c(OC)c2)C(=O)CCl)c2ccccc2)cc1", "note": "(configuration not stated)", "activation": "44.4% (active)"}
{"smiles": "Cc1ccc(S(=O)(=O)/N=C(/Nc2ccc3[nH]c(=O)[nH]c3c2)c2ccccc2)cc1", "activation": "3.44%"}
{"smiles": "COc1ccc2c(c1)C(=O)CC(c1ccccc1)O2", "note": "(configuration not stated)", "activation": "-1.73%"}
{"smiles": "CC[C@]12c3[nH]c4cc(CCC(=O)N(C)C)ccc4c3CCN1C(=O)[C@@H](CC(=O)NCc1ccco1)C[C@@H]2C(=O)N1CCN(C(=O)c2ccco2)CC1", "activation": "-2.65%"}
{"smiles": "COc1ccc(C(=O)NC(C)c2nccs2)cc1OC1CCN(C(C)C)CC1", "note": "(configuration not stated)", "activation": "0.03%"}
{"smiles": "O=C(Nc1ccncc1)c1cc(-c2ccccn2)nc2ccc(Br)cc12", "activation": "-4.88%"}
{"smiles": "Cc1ccc2nc(-c3ccc(SCC(=O)Nc4cc(C)on4)nc3)[nH]c2c1", "activation": "-0.96%"}
{"smiles": "CN(CC(=O)Nc1ccc(F)cc1)CC(=O)Nc1ccc(Cl)c(S(=O)(=O)N2CCOCC2)c1", "activation": "5.23%"}
{"smiles": "Cc1ccc(Cc2cnc(N)s2)o1", "activation": "-3.06%"}
{"smiles": "Cc1ccccc1NC(=O)CSc1ccc2nnc(-c3ccccn3)n2n1", "activation": "-2.77%"}
{"smiles": "Cn1c(CCC(=O)Nc2ccccc2F)nnc1SCC(=O)Nc1ccccc1Cl", "activation": "-0.17%"}
{"smiles": "CCSc1nc(-c2ccc(OC)cc2)cc(-c2ccc(OC)cc2)c1C#N", "activation": "0.07%"}
{"smiles": "O=C1CC(Cc2ccc(Cl)cc2)C(=O)N1c1cc(Cl)ccn1", "note": "(configuration not stated)", "activation": "5.44%"}
{"smiles": "CCCOc1ccc(/C=N/NC(=O)C2CC2)c(OCCC)c1", "activation": "4.85%"}
{"smiles": "O=C1CCCN2N=C(SCC(=O)Nc3ccc(Br)cc3)SC2=N1", "activation": "-3.71%"}
{"smiles": "Cc1ccc(/C([O-])=C(/C(=S)NCc2ccco2)[n+]2ccccc2)cc1[N+](=O)[O-]", "activation": "0.24%"}
{"smiles": "CCCCOc1ccc(NC(=O)CSCC(=O)OCC)cc1", "activation": "-1.74%"}
{"smiles": "COc1ccc(C2C(C(C)=O)=C(O)C(=O)N2CCc2c[nH]c3ccccc23)cc1", "note": "(configuration not stated)", "activation": "1.98%"}
{"smiles": "O=S(=O)(Nc1ccccc1)c1ccc(NS(=O)(=O)c2cccs2)cc1", "activation": "9.34% (active)"}
{"smiles": "CCC(C)(C)NC(=O)CN(C(=O)CCC(=O)Nc1cc(C)ccn1)c1ccc2c(c1)OCCO2", "activation": "2.5%"}
{"smiles": "Cc1cc(NC(=O)CSc2nccn2-c2ccc([N+](=O)[O-])cc2)no1", "activation": "-1.99%"}
{"smiles": "Cc1ccc(-n2c(=O)cc(N3CCN(Cc4ccccc4)CC3)[nH]c2=O)cc1", "activation": "7.71%"}
{"smiles": "O=C(c1ccc(OC2CCN(C(=O)c3cccnc3)CC2)cc1)N1CCCCCC1", "activation": "2.41%"}
{"smiles": "Cc1nc(S(=O)(=O)c2ccc(Br)cc2)nc2c1CCC2", "activation": "3.89%"}
{"smiles": "CN(CC(=O)Nc1ccccc1Cl)C(=O)COc1cccc2c1OC(C)(C)C2", "activation": "2.73%"}
{"smiles": "CC(=O)c1c(C)[nH]c(C(=O)OCC(=O)Nc2c(C)n(C)n(-c3ccccc3)c2=O)c1C", "activation": "1.57%"}
{"smiles": "CCCCN(CCCC)CCC(O)c1cc2c(Cl)cc(Cl)cc2c2cc(C(F)(F)F)ccc12", "note": "(configuration not stated)", "activation": "5.23%"}
{"smiles": "O=C(CC1Nc2ccccc2NC1=O)Nc1ccccc1", "note": "(configuration not stated)", "activation": "17% (active)"}
{"smiles": "Cc1ccc(C(=O)N/C(=C\\c2ccco2)C(=O)N2CCSCC2)cc1C", "activation": "1.54%"}
{"smiles": "COc1ccccc1C(=O)Nc1cccc(C(=O)N2CCOCC2)c1", "activation": "3.58%"}
{"smiles": "Cc1ccc(C(=O)NC2CCN(C(=O)Nc3ccc(F)cc3)CC2)cc1", "activation": "4.38%"}
{"smiles": "COc1cc(-c2c(-c3ccc4c(c3)OCO4)noc2C)ccc1F", "activation": "-0.29%"}
{"smiles": "Cc1nn(Cc2ccc(Cl)cc2)c(Cl)c1/C=N/NC(=O)c1cccnc1", "activation": "4.12%"}
{"smiles": "O=C(NCCCO)c1cc2c([nH]c3ccccc32)c(-c2ccc(F)cc2)n1", "activation": "1.16%"}
{"smiles": "Cc1ccc2nc(SC(C)C(=O)NCc3ccco3)[nH]c2c1", "note": "(configuration not stated)", "activation": "-4.41%"}
{"smiles": "COc1ccc(Cl)cc1NC(=O)CN(C)C(=O)c1cc(-c2cccs2)nn1-c1ccccc1", "activation": "-7.03%"}
{"smiles": "CCCCCCCCCCOC(=O)Cn1c(COc2cccc(OC)c2)[n+](C)c2ccccc21", "activation": "13.7% (active)"}
{"smiles": "CC(C)CCN1CCN(Cc2ccc(C(F)(F)F)cc2)CC1CCO", "note": "(configuration not stated)", "activation": "-0.94%"}
{"smiles": "CCC(C)C(N=C1NS(=O)(=O)c2ccccc21)C(=O)N1CCC(C)CC1", "note": "(configuration not stated)", "activation": "-4.84%"}
{"smiles": "O=C(CC(Cc1ccccc1)C(=O)O)NCCc1ccc2c(c1)OCO2", "note": "(configuration not stated)", "activation": "0.52%"}
{"smiles": "COc1ccccc1S(=O)(=O)NCc1ccc(C(=O)N(C)Cc2ccc(F)cc2)cc1", "activation": "16.9% (active)"}
{"smiles": "Cc1cccc(/C=N/NC(=O)CNc2cccc3ccccc23)n1", "activation": "2.33%"}
{"smiles": "O=C(CCl)N(Cc1cccc([N+](=O)[O-])c1)c1cccc(Cl)c1", "activation": "40.9% (active)"}
{"smiles": "Cc1ccc2nc(-c3ccncc3)cc(C(=O)Nc3ccc(OC(F)F)cc3)c2c1", "activation": "1.14%"}
{"smiles": "CC(Cc1ccccc1)C(=O)N(C)Cc1ccccc1", "note": "(configuration not stated)", "activation": "12.5% (active)"}
{"smiles": "COc1ccccc1CCNC(=O)c1cnccn1", "activation": "2.02%"}
